Sampled rows, rich in hits. Any-hit rate of the full collection: about 7.4%.
Rab9 promoter act: qHTS Assay for Rab9 Promoter Activators; Huh7 Rab9 promoter-luciferase reporter, luminescence, 24 h; Potency, µM (doses to about 9.22 µM), inactives show at the highest dose activation, negative = inhibition, hits mostly activators; actives 2.8% (n = 320,000); note: % of control where 0% means no effect; nearly all actives have a fitted effect of over 60% in size
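Stable Rab9-luc Huh7, 1500 cells/well, 2 h settle; cmpd in DMSO, 24 h, 37 °C/5% CO2; luciferase reagent 10 min RT; luminescence.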
ELG1 genotoxic: qHTS screen for small molecules that induce genotoxicity in human embryonic kidney (HEK293T) cells expressing luciferase-tagged ELG1. HEK293T ELG1-luciferase reporter, luminescence, 16 h. Potency, µM (series often up to 46 µM), for inactives: at the highest dose activity change, positive = activation, usual class: activators. actives 1.3% (n = 330,000); note: % of control where 0% means no effect; nearly all actives have a fitted effect of over 60% in size
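16 hr compound incubation (37 °C, 5% CO2) of HEK293T cells carrying luciferase-tagged ELG1; luciferase then measured by ONE-Glo luminescence after 30 min at RT.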
KinaseGlo FLuc: Counterscreen for Luciferase (Kinase-Glo TM) Inhibition; Kinase-Glo luciferase, ATP luminescence, 8 min; Potency, µM (highest dose often 38.3 µM), without a hit: at the highest dose activity change, negative = inhibition, actives largely listed as inhibitors; AID 1379, 2008; Luciferin 4-monooxygenase (Photuris pensylvanica), Q27757; actives 0.28% (n = 200,000); note: % is set by controls: 0 for no effect and ±100 for the full control effect; nearly all actives have a fitted effect of over 60% in size
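Luminescence was the read-out, taken after 8-minute incubation at ambient temperature. Luciferase turned over luciferin with 10 uM ATP in imidazole pH 7.2 buffer containing KCl, MgCl2, Tween 20 and BSA.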
SMN2 splice up: qHTS Assay for Enhancers of SMN2 Splice Variant Expression; actives 2.8% (n = 210,000); HEK293 SMN2-luciferase splicing reporter, luminescence, 30-36 h; Potency, µM (top dose mostly 46.1 µM), for the others: top-dose activity change, positive = activation, usual class: activators; note: % of control where 0% means no effect; nearly all actives have a fitted effect of over 55% in size
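HEK293 cells carry an SMN2 minigene-luciferase reporter in which exon 7 inclusion puts luciferase in frame. Cells were seeded at 2000 cells/well, attached for 10-12 hours, then exposed to compounds for 30-36 hours at 37C before ONE-Glo luminescence.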
FLuc counter: qHTS profiling assay for firefly luciferase inhibitor/activator using purifed enzyme and Km concentrations of substrates (counterscreen for miR-21 project); actives 6.9% (n = 360,000); Potency, µM (doses to about 57.5 µM), for inactives: at the highest dose activity change, negative = inhibition, usual class: inhibitors; purified FLuc, Km substrates, luminescence inhibition;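 note: plate controls were vehicle for no effect and reference inhibitor for full effect; nearly all actives have a fitted effect of over 55% in size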
Target sequence (P08659 whole entry, looked up): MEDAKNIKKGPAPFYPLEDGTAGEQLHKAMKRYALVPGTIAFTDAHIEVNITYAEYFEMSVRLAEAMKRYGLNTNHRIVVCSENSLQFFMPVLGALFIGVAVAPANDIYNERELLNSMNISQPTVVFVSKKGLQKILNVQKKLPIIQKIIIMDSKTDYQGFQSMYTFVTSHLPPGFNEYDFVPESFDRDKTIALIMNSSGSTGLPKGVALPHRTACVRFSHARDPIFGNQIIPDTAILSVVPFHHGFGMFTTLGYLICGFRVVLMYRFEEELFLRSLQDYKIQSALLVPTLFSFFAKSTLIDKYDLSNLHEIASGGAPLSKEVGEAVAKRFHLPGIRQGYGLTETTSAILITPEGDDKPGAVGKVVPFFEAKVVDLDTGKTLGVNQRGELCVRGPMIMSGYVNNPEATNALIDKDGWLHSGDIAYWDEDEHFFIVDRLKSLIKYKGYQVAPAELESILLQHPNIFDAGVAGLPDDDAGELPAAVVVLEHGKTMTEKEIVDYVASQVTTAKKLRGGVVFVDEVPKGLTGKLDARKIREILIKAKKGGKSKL
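Purified P. pyralis luciferase, 10 nM final, with Km-level 10 uM D-luciferin and 10 uM ATP in 50 mM Tris acetate pH 7.5, 10 mM Mg acetate, 0.01% Tween-20, 0.05% BSA; 6-point qHTS titration about 60 µM downward; luminescence read.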
NPC1 prom act: qHTS Assay for NPC1 Promoter Activators. actives 2.4% (n = 320,000). AID 485313, 2010. Huh7 NPC1 promoter luciferase reporter, 24 h. Potency, µM (series often up to 9.22 µM), for inactives: at the top dose activation, usual class: activators; note: % of control where 0% means no effect; nearly all actives have a fitted effect of over 60% in size
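Luciferase expression driven by the NPC1 promoter was measured in stably transfected Huh7 cells after a 24 h compound incubation, using a luciferase reagent and a luminescence read.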
Starred values were filed as active, the others as inactive. Calls come from the whole dose curve; as a rule, active = well fitted curve in the direction sought with a large enough effect; inconclusive = small, poorly fitted or top-dose-only effect, or another doubt; inactive = no such curve, though single readings can be large; an effect the other way counts as inactive or inconclusive. Potency is the fitted concentration of half-maximal effect.

How did Cc1ccc(SCCC(=O)N2CCOCC2)cc1 do in these assays?
Rab9 promoter act: 23.4%; ELG1 genotoxic: 8.4%; KinaseGlo FLuc: -1.1%; SMN2 splice up: inconclusive; FLuc counter: inconclusive; NPC1 prom act: 26.0%

How did O=C(CN1C(=O)S/C(=C\c2ccc(C(=O)O)cc2)C1=O)Nc1ccccc1 do in these assays?
Rab9 promoter act: 3.4%; ELG1 genotoxic: -2.0%; FLuc counter: -14.4%; NPC1 prom act: -0.6%

How did Cc1cc(=O)oc2cc(OCCc3ccccc3)ccc12 do in these assays?
Rab9 promoter act: inconclusive; ELG1 genotoxic: inconclusive; FLuc counter: 12µM*; NPC1 prom act: 14.4%

Results for O=C(Nc1cccnc1)c1cc(-c2ccc3c(c2)OCO3)on1 ?
Rab9 promoter act: 5.5%; ELG1 genotoxic: inconclusive; KinaseGlo FLuc: inconclusive; SMN2 splice up: -10.7%; FLuc counter: 0.477µM*; NPC1 prom act: 4.5%

How did CNC(=O)[C@H]1O[C@@H](n2cnc3c(N)ncnc32)[C@H](O)[C@H]1O do in these assays?
KinaseGlo FLuc: -4.0%; SMN2 splice up: 4.9%

What do the screens show for `CCN(CC)C(=O)COc1ccc2oc(-c3ccco3)cc(=O)c2c1`?
Rab9 promoter act: 26.6%; ELG1 genotoxic: 10.5%; KinaseGlo FLuc: 0.6%; FLuc counter: 15.1µM*; NPC1 prom act: 13.7%

How did Cc1c(CCC(=O)NCCC(=O)O)c(=O)oc2c(C)c3oc4c(c3cc12)CCCC4 do in these assays?
Rab9 promoter act: 11.6%; ELG1 genotoxic: 4.8%; FLuc counter: inconclusive; NPC1 prom act: -4.4%

What do the screens show for `CCOCC(=O)Nc1nc2ccc(S(C)(=O)=O)cc2s1`?
Rab9 promoter act: 15.8%; ELG1 genotoxic: 7.4%; KinaseGlo FLuc: -11.3%; SMN2 splice up: inconclusive; FLuc counter: inconclusive; NPC1 prom act: 2.0%

What do the screens show for `CCCCc1cc(=O)oc2c(C)c(OCC(=O)N3C[C@H]4C[C@@H](C3)c3cccc(=O)n3C4)ccc12`?
Rab9 promoter act: 7.4%; ELG1 genotoxic: 9.9%; FLuc counter: -0.9%; NPC1 prom act: 0.5%

How did CCN(CC)C(=O)Cn1cc(C(=O)C(=O)N2CC=C(c3ccccc3)CC2)c2ccccc21 do in these assays?
Rab9 promoter act: 3.6%; ELG1 genotoxic: -4.8%; KinaseGlo FLuc: -0.6%; SMN2 splice up: -11.2%; FLuc counter: -0.6%; NPC1 prom act: -2.9%

Results for COc1cc2c(cc1C(F)(F)F)N(C(=O)Nc1cc(F)cc(-c3cccnc3)c1)CC2 ?
KinaseGlo FLuc: -3.8%; SMN2 splice up: -18.4%

How did CC(=O)Nc1ccc(NC(=O)c2cc(-c3ccc(C)c(C)c3O)n[nH]2)cc1 do in these assays?
Rab9 promoter act: 19.6%; ELG1 genotoxic: -15.8%; FLuc counter: 5.36µM*; NPC1 prom act: 10.0%

What do the screens show for `CCN(CC)C(=O)Cn1c(=O)n(CCCCCC(=O)NCc2ccc3c(c2)OCO3)c(=O)c2sccc21`?
SMN2 splice up: 2.4%; FLuc counter: -3.8%

Results for Nc1ccc(-n2ccnc2)cc1 ?
Rab9 promoter act: -10.0%; ELG1 genotoxic: -0.1%; KinaseGlo FLuc: 0.9%; SMN2 splice up: -10.4%; FLuc counter: -2.4%; NPC1 prom act: 4.8%

Results for C/C(=N\Nc1nc(C(=O)O)cs1)c1ccccc1 ?
Rab9 promoter act: 17.4%; ELG1 genotoxic: 2.6%; KinaseGlo FLuc: -0.4%; SMN2 splice up: 21.8%; FLuc counter: 16.9µM*; NPC1 prom act: 10.8%

What do the screens show for `COc1cc(-c2noc(-c3ccc(N4CCOCC4)c([N+](=O)[O-])c3)n2)cc(OC)c1OC`?
FLuc counter: 19µM*

How did COc1cccc(/C=N/NC(=O)COc2cccc3cccnc23)c1O do in these assays?
Rab9 promoter act: -25.3%; ELG1 genotoxic: 2.5%; KinaseGlo FLuc: -2.0%; SMN2 splice up: -22.8%; FLuc counter: 12µM*; NPC1 prom act: -8.2%

How did O=S(=O)(c1cccs1)N1CCCc2cccc(O)c21 do in these assays?
Rab9 promoter act: 3.55µM*; ELG1 genotoxic: 4.8%; KinaseGlo FLuc: -4.7%; SMN2 splice up: 9.2%; FLuc counter: 19µM*; NPC1 prom act: 7.5%

Results for CN1CCN(c2ccc(NC(=S)NC(=O)/C=C/c3ccco3)cc2)CC1 ?
Rab9 promoter act: inconclusive; ELG1 genotoxic: inconclusive; FLuc counter: 23.9µM*; NPC1 prom act: inconclusive

How did Cc1ccc2oc(=O)n(Cc3ccccc3)c2c1 do in these assays?
Rab9 promoter act: 0.3%; ELG1 genotoxic: 3.9%; FLuc counter: 2.3%; NPC1 prom act: -4.4%

Results for c1ccc(-c2cn3c(n2)SCC3)cc1 ?
Rab9 promoter act: 21.0%; ELG1 genotoxic: 7.8%; KinaseGlo FLuc: -3.7%; SMN2 splice up: 22.2%; FLuc counter: inconclusive; NPC1 prom act: 17.2%

Results for c1ccc2nc(-c3ccc(-n4ccnc4)cc3)ccc2c1 ?
Rab9 promoter act: 0.631µM*; ELG1 genotoxic: 2.59µM*; FLuc counter: 3.38µM*; NPC1 prom act: 1µM*

What do the screens show for `CCc1ccc(NC(=O)c2cc(C)on2)cc1`?
Rab9 promoter act: 0.891µM*; ELG1 genotoxic: inconclusive; KinaseGlo FLuc: -5.9%; SMN2 splice up: 6.31µM*; FLuc counter: 3.01µM*; NPC1 prom act: 0.501µM*

What do the screens show for `Clc1cccc(NCc2cn3cccnc3n2)c1`?
Rab9 promoter act: 26.7%; ELG1 genotoxic: 14.9%; KinaseGlo FLuc: 0.2%; SMN2 splice up: 13.5%; FLuc counter: -10.9%; NPC1 prom act: 22.9%

What do the screens show for `CCOC(=O)C1(Cc2cccc(OC)c2)CCCN(C(=O)c2ccc(OC)o2)C1` (stereo not drawn)?
Rab9 promoter act: 2.51µM*; ELG1 genotoxic: inconclusive; FLuc counter: 12µM*; NPC1 prom act: inconclusive

What do the screens show for `COc1cccc(-c2cc(C(=O)Nn3cnnc3)c3ccccc3n2)c1`?
Rab9 promoter act: 23.3%; ELG1 genotoxic: 5.4%; KinaseGlo FLuc: -15.2%; SMN2 splice up: -0.7%; FLuc counter: 0.953µM*; NPC1 prom act: 15.6%

How did c1ccc(-n2ncc3c(NCCN4CCCCC4)ncnc32)cc1 do in these assays?
Rab9 promoter act: inconclusive; ELG1 genotoxic: inconclusive; KinaseGlo FLuc: 0.2%; SMN2 splice up: 10.0%; FLuc counter: 19µM*; NPC1 prom act: inconclusive

How did Cc1ccn2c(NCc3ccccc3)c(-c3cccs3)nc2c1 do in these assays?
Rab9 promoter act: 3.16µM*; ELG1 genotoxic: 8.7%; KinaseGlo FLuc: -7.6%; SMN2 splice up: inconclusive; FLuc counter: 15.1µM*; NPC1 prom act: inconclusive

What do the screens show for `COc1ccc2oc(=Nc3cccc(F)c3)c(C(N)=O)cc2c1`?
Rab9 promoter act: 2.0%; ELG1 genotoxic: 2.3%; KinaseGlo FLuc: 0.8%; SMN2 splice up: -4.6%; FLuc counter: -0.5%; NPC1 prom act: -10.0%

How did COC(=O)C(NC(=O)c1cccnc1Cl)C(C)C (stereo not drawn) do in these assays?
Rab9 promoter act: 1.0%; ELG1 genotoxic: 1.5%; FLuc counter: -1.3%; NPC1 prom act: -8.4%

High-throughput results as filed in PubChem.
